Measured values as given in PubChem BioAssay (NCATS).
Records with an inconclusive call do not appear. Calls of active or inactive are those of the source. Unless noted, the call rests on the fitted dose curve; in most records, active means well fitted curve in the direction sought with a large enough effect; inconclusive means small, poorly fitted or top-dose-only effect, or another doubt; inactive means no such curve, though single readings can be large; an effect the other way counts as inactive or inconclusive.

What was measured:
[1] = Cell Viability - BJ (AID 421; calls by dose curve;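 further: potency means the concentration at half of the fitted maximal effect; cells exposed to compound for 40 hours at 37 °C before readout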); conditions: BJ fibroblast viability, qHTS
In short: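 Cytotoxicity in human BJ foreskin fibroblasts is scored as loss of cellular ATP after a 40-hour exposure, measured by luciferase luminescence. Controls are DMSO and 100 uM tamoxifen.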

[2] = Cell Viability - Jurkat (AID 426;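 active means dose-dependent loss of cell ATP signal giving a full or clear fitted curve, ranked by lower potency value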; further: potency means the concentration at half of the fitted maximal effect); conditions: qHTS
In short: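 Luminescent ATP read-out (CellTiter-Glo, 20 min at room temperature) after 40 hr compound exposure at 37 °C of Jurkat E6-1 cells, 5000/well. Decreased ATP taken as cytotoxicity; AC50 from standard Hill equation.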

[3] = Cell Viability - Hek293 (AID 427;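 active means compounds whose dose-response curve shows a full or clear partial loss of cell viability, called from curve shape rather than a numeric limit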;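 further: potency means the concentration at half of the fitted maximal effect; cells exposed to compound for 40 hours at 37 °C before reading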); conditions: qHTS
In short: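 qHTS, human embryonic kidney (adenovirus-transformed) cells; 40 hr cpd, 37 °C; CellTiter-Glo ATP luminescence. Norm: DMSO = 0, 100 uM tamoxifen = 100% inhibition. Hill-fit AC50.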

[4] = Cell Viability - HepG2 (AID 433; calls by dose curve;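 further: potency means the concentration at half of the fitted maximal effect; potency for ATP loss meaning cytotoxicity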); conditions: qHTS
In short: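 HepG2 cells, 1500 per well, treated 40 hr at 37 °C in complete medium; viability from intracellular ATP by CellTiter-Glo luminescence. Normalized to DMSO and 100 uM tamoxifen; AC50 from Hill fit of qHTS concentration-response.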

[5] = Cell Viability - MRC5 (AID 434; calls by dose curve;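 further: potency means the concentration at half of the fitted maximal effect; potency reflects cytotoxicity seen as loss of intracellular ATP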); conditions: MRC5 lung fibroblast viability, qHTS
In short: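 AC50 values come from Hill-equation fits of intracellular ATP loss, measured by CellTiter-Glo luminescence. Normal lung fibroblasts (MRC5) had 40 hr compound treatment at 37 C, normalized between DMSO and 100 uM tamoxifen.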

[6] = Cell Viability - SK-N-SH (AID 435; calls by dose curve; further: potency means the concentration at half of the fitted maximal effect); conditions: SK-N-SH neuroblastoma cell viability qHTS
In short: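 SK-N-SH neuroblastoma cells (1500/well) treated 40 h at 37 °C in complete medium; viability read as cellular ATP by CellTiter-Glo luminescence. Normalized to DMSO and 100 uM tamoxifen; AC50 from Hill fits of qHTS concentration-response.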

[7] = Cell Viability - N2a (AID 540); conditions: N2a mouse neuroblastoma cell viability; activity change, negative = cytotoxicity: at 92.2 µM (top of the series);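 further: plate controls were DMSO alone for no effect and tamoxifen control for full effect; nearly all actives have a fitted effect of over 45% in size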
In short: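 N2a mouse neuroblastoma, 1500 cells/well, 5 hr settle; compound 40 hr, 37 °C; CellTiter-Glo 20 min RT; luminescence; Hill-fit AC50.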

[8] = Cell Viability - NIH 3T3 (AID 541); conditions: NIH 3T3 cell viability, qHTS; activity change, negative = cytotoxicity: at 92.2 µM (top of the series);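 further: plate controls were DMSO alone for no effect and tamoxifen positive control for full effect; nearly all actives have a fitted effect of over 25% in size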
In short: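 qHTS format; 40 hr compound exposure, 37 °C; CellTiter-Glo luminescence (cellular ATP) read-out after 20 min at RT. Decrease in ATP = cytotoxicity; AC50 from standard Hill fit.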

[9] = Cell Viability - HUV-EC-C (AID 542); conditions: HUV-EC-C endothelial cell viability, qHTS; series mostly up to 92.2 µM; further: on the % scale 0 is the no-effect control and ±100 the full control effect; nearly all actives have a fitted effect of over 35% in size
In short: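 Luminescent ATP read-out (CellTiter-Glo, 20 min room temperature) after 40 hr compound treatment of HUV-EC-C cells at 37 °C. Concentration-response data fitted with the standard Hill equation to give AC50; tamoxifen and doxorubicin served as positive controls.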

[10] = Cell Viability - SH-SY5Y (AID 544); conditions: SH-SY5Y neuroblastoma cell viability; viability change, negative = cytotoxic: at 92.2 µM (top of the series); further: nearly all actives have a fitted effect of over 55% in size
In short: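 SH-SY5Y, 1500 cells/well, 5 hr pre-incubation 37 °C; cpd 40 hr 37 °C; CellTiter-Glo 20 min RT; luminescence (ATP) read. qHTS concentration-response, Hill fit → AC50. Tamoxifen, doxorubicin as positive controls.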

[11] = Cell Viability - Mesenchymal (AID 546); conditions: mesenchymal cells viability, qHTS; series mostly up to 91.7 µM;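 further: cells exposed to compound for 40 hours before reading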
In short: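 CellTiter-Glo luminescence (intracellular ATP, 20 min room temperature) after 40 hr compound exposure at 37 °C of 1000 glomerulus-derived human kidney mesenchymal cells/well; AC50 values obtained by fitting qHTS concentration-response data to the Hill equation.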

[12] = Cellular Toxicity (caspase-3) HepG2 (AID 654); conditions: HepG2 caspase-3 activation, luminescence; series mostly up to 92.2 µM;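 further: cells exposed to compound for 16 hours before reading; 0% = DMSO alone and 100% = caspase signal from 100 µM tamoxifen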
In short: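 Luminescent Caspase-Glo 3/7 readout after 16 hr compound exposure of human hepatocellular carcinoma HepG2 cells at 37 °C; qHTS concentration-response, normalized DMSO = 0%, 100 uM tamoxifen = 100%; AC50 by standard Hill equation.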

[13] = Cellular Toxicity (caspase-3) Jurkat (AID 655); conditions: Jurkat caspase-3 activation, luminescence; caspase-3 activation: at 92.2 µM (top of the series), DMSO = 0%, tamoxifen = 100%;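 further: cells exposed to compound for 16 h at 37 °C before reading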
In short: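 Jurkat cells (5000/well) in complete medium exposed 16 h at 37 C; caspase-3/7 activity read by Caspase-Glo luminescence after 20 min at room temperature. Normalized to DMSO and 100 uM tamoxifen; AC50 from Hill fits.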

[14] = Cellular Toxicity (caspase-3) HUV-EC-C (AID 656); conditions: HUV-EC-C cells, caspase-3 activation (apoptosis), vehicle = 0, 100 µM tamoxifen = 100%; series mostly up to 92.2 µM
In short: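 HUV-EC-C cells (1000/well) in complete medium, compound-treated 16 h at 37 °C; caspase-3/7 activity read by Caspase-Glo 3/7 luminescence. Normalized to DMSO (basal) and 100 uM tamoxifen (100%); AC50 from Hill-equation concentration-response fits.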

[15] = Cellular Toxicity (caspase-3) SHSY5Y (AID 657); conditions: SH-SY5Y caspase-3 activation, DMSO zero, 10 µM staurosporine = 100%; series mostly up to 91.7 µM
In short: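 SH-SY5Y human neuroblastoma cells, 1500/well, exposed to compound for 16 hours at 37 °C in complete medium. Caspase-3/7 activity read by Caspase-Glo luminescence after 1 hr at room temperature, normalized to DMSO and 10 uM staurosporine; AC50 from Hill fit.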

[16] = Cellular Toxicity (caspase-3) BJ (AID 658); conditions: BJ fibroblasts, luminescence, normalized: DMSO 0%, staurosporine 100%; series mostly up to 91.7 µM
In short: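 Caspase-Glo 3/7 luminescence, read 1 hr after reagent at room temperature, in normal BJ fibroblasts exposed 16 hours at 37 °C. AC50 values from Hill-equation concentration-response, scaled between DMSO basal and 10 uM staurosporine as 100%.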

[17] = Cellular Toxicity (caspase-3) MRC-5 (AID 659); conditions: MRC-5 cells, luminescence, normalized: DMSO 0%, 10 µM staurosporine 100%; series mostly up to 91.7 µM
In short: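 Luminescent Caspase-Glo 3/7 read-out (1 h, room temperature) after a 16 h, 37 °C compound exposure of MRC-5 lung fibroblasts at 1500 cells/well. Concentration-response AC50 from Hill equation; 0% DMSO, 100% 10 uM staurosporine.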

[18] = molecular target: Mitogen-activated protein kinase 10 (Mus musculus) (UniProt Q61831); test: JNK3 AlphaScreen Assay (AID 530; active means well fitted curve in either direction with a large enough effect, not every such curve was filed as active;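 further: kinase came from lysate of stimulated human HepG2 cells; signal reports phosphorylation of biotinylated GST-cJun 1-79 at Ser73 with 10 µM ATP; on the % scale 0 is the no-effect control and ±100 the full control effect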); conditions: JNK3 lysate, c-Jun phosphorylation; series mostly up to 57.1 µM
In short: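 Kinase buffer: 20 mM Tris-HCl pH 7.6, 10 mM MgCl2, 1 mM DTT, 0.1 mM Na3VO4, 0.01% Tween-20; ATP 10 uM. Substrate biotin-GST-cJun(1-79), enzyme from activated HepG2 lysates. Detection by Ser73 phospho-antibody AlphaScreen.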

[19] = Cell Viability - H-4-II-E (AID 543); conditions: H-4-II-E rat hepatoma viability; series mostly up to 92.2 µM; further: on the % scale 0 is the no-effect control and ±100 the full control effect; nearly all actives have a fitted effect of over 35% in size
In short: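 qHTS, rat hepatoma H-4-II-E, 1500 cells/well; 40 hr compound exposure, 37 °C; CellTiter-Glo ATP luminescence after 20 min RT; AC50 by standard Hill fit.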

[20] = Cell Viability - Renal Proximal Tubule (AID 545); conditions: renal proximal tubule cells viability, primary cells of rat origin; series mostly up to 91.7 µM; further: nearly all actives have a fitted effect of over 40% in size
In short: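 Rat renal proximal tubule primary cells, 1000/well, exposed to compounds for 40 hr at 37 °C in complete medium; cellular ATP read by CellTiter-Glo luminescence. AC50 from concentration-response fitted with standard Hill equation.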

Clc1cc(Cl)cc(Cl)c1
inactive: Potency [1] > 92 µM | Potency [2] > 92 µM | Potency [3] > 92 µM | Potency [4] > 92 µM | Potency [5] > 92 µM | Potency [6] > 92 µM | activity change, negative = cytotoxicity [7] 4.86% | Potency [8] | Potency [9] | Potency [10] | Potency [11] | Potency [12] | caspase-3 activation [13] 0.897% | outcome [14] | outcome [15] | outcome [16] | outcome [17]

CCCCC(=O)N(C)C
inactive: Potency [1] > 92 µM | Potency [2] > 92 µM | Potency [3] > 92 µM | Potency [4] > 92 µM | Potency [5] > 92 µM | outcome [18] | activity change, negative = cytotoxicity [7] -2.03% | Potency [8] | Potency [9] | Potency [19] | Potency [10] | Potency [20] | Potency [11] | Potency [12] | caspase-3 activation [13] -0.841% | outcome [14] | outcome [15] | outcome [16] | outcome [17]

Nc1nc(-c2ccccc2)cs1
inactive: Potency [1] > 92 µM | Potency [2] > 92 µM | Potency [3] > 92 µM | Potency [4] > 92 µM | Potency [5] > 92 µM | Potency [6] > 92 µM | activity change, negative = cytotoxicity [7] -4.72% | Potency [8] | Potency [9] | Potency [20] | Potency [11] | Potency [12] | caspase-3 activation [13] -3.96% | outcome [14] | outcome [15] | outcome [16] | outcome [17]

O=C(Cl)c1cccc([N+](=O)[O-])c1
inactive: Potency [1] > 92 µM | Potency [2] > 92 µM | Potency [3] > 92 µM | Potency [4] > 92 µM | Potency [5] > 92 µM | outcome [18] | activity change, negative = cytotoxicity [7] 5.21% | Potency [8] | Potency [9] | Potency [19] | Potency [10] | Potency [20] | Potency [11] | Potency [12] | caspase-3 activation [13] 2.23% | outcome [14] | outcome [16] | outcome [17]

C=C(C)OC(C)=O
inactive: Potency [1] > 92 µM | Potency [2] > 92 µM | Potency [3] > 92 µM | Potency [4] > 92 µM | Potency [5] > 92 µM | Potency [6] > 92 µM | activity change, negative = cytotoxicity [7] -6.88% | Potency [9] | Potency [19] | Potency [10] | Potency [20] | Potency [11] | Potency [12] | caspase-3 activation [13] -0.77% | outcome [14] | outcome [15] | outcome [16] | outcome [17]

N#CC1(O)CCCCC1
inactive: Potency [1] > 92 µM | Potency [2] > 92 µM | Potency [3] > 92 µM | Potency [4] > 92 µM | Potency [5] > 92 µM | outcome [18] | activity change, negative = cytotoxicity [7] 14.1% | Potency [8] | Potency [9] | Potency [19] | Potency [10] | Potency [20] | Potency [12] | caspase-3 activation [13] 1.9% | outcome [14] | outcome [16] | outcome [17]

CCCCCCCCN
inactive: Potency [1] > 92 µM | Potency [2] > 92 µM | Potency [3] > 92 µM | Potency [4] > 92 µM | Potency [5] > 92 µM | outcome [18] | activity change, negative = cytotoxicity [7] 7.89% | Potency [8] | Potency [9] | Potency [19] | Potency [10] | Potency [20] | Potency [11] | Potency [12] | caspase-3 activation [13] 1.3% | outcome [14] | outcome [16] | outcome [17]

Cc1ccc2oc(=O)ccc2c1
inactive: Potency [1] > 92 µM | Potency [2] > 92 µM | Potency [3] > 92 µM | Potency [4] > 92 µM | Potency [5] > 92 µM | outcome [18] | activity change, negative = cytotoxicity [7] -1.53% | Potency [8] | Potency [9] | Potency [19] | Potency [20] | Potency [11] | Potency [12] | caspase-3 activation [13] 0.624% | outcome [14] | outcome [15] | outcome [16] | outcome [17]

C=Cc1ccccn1
inactive: Potency [1] > 92 µM | Potency [2] > 92 µM | Potency [3] > 92 µM | Potency [4] > 92 µM | Potency [5] > 92 µM | outcome [18] | activity change, negative = cytotoxicity [7] 5.72% | Potency [9] | Potency [19] | Potency [10] | Potency [20] | Potency [11] | Potency [12] | caspase-3 activation [13] 0.756% | outcome [14] | outcome [15] | outcome [16] | outcome [17]

CCc1ccccc1
inactive: Potency [1] > 92 µM | Potency [2] > 92 µM | Potency [3] > 92 µM | Potency [4] > 92 µM | Potency [5] > 92 µM | Potency [6] > 92 µM | activity change, negative = cytotoxicity [7] -7.66% | Potency [9] | Potency [19] | Potency [10] | Potency [12] | caspase-3 activation [13] 1.71% | outcome [14] | outcome [15] | outcome [16] | outcome [17]

FC(F)(F)c1cccc(Cl)c1
inactive: Potency [1] > 92 µM | Potency [2] > 92 µM | Potency [3] > 92 µM | Potency [4] > 92 µM | Potency [5] > 92 µM | Potency [6] > 92 µM | activity change, negative = cytotoxicity [7] -8.83% | Potency [8] | Potency [9] | Potency [10] | Potency [20] | Potency [12] | caspase-3 activation [13] -0.146% | outcome [14] | outcome [16] | outcome [17]

CSc1ccc(C=O)cc1
inactive: Potency [1] > 92 µM | Potency [2] > 92 µM | Potency [3] > 92 µM | Potency [4] > 92 µM | Potency [5] > 92 µM | outcome [18] | activity change, negative = cytotoxicity [7] 0.565% | Potency [8] | Potency [9] | Potency [10] | Potency [20] | Potency [11] | Potency [12] | caspase-3 activation [13] 1.05% | outcome [14] | outcome [15] | outcome [16] | outcome [17]
